The values below come from paper PMC4336329 (PLoS ONE, 2015).

Each structure is given as a SMILES string. In all, about 310,000 compounds went through this assay and about 14,000 (4.5%) showed an effect of 50% or more. Effects have a minus sign here. The sample as a whole holds a higher share of strong results than the screen did.
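Also: peak tail current of the secondary pulse compared with the same well before compound.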

The target of this test is human ether-à-go-go-related gene (hERG) potassium channel (human, UniProt Q12809). Nature of the test: primary screen, population patch clamp on CHO cells stably expressing hERG; higher = less effect of the substance.
Chain of human ether-à-go-go-related gene (hERG) potassium channel (Q12809 whole entry, looked up): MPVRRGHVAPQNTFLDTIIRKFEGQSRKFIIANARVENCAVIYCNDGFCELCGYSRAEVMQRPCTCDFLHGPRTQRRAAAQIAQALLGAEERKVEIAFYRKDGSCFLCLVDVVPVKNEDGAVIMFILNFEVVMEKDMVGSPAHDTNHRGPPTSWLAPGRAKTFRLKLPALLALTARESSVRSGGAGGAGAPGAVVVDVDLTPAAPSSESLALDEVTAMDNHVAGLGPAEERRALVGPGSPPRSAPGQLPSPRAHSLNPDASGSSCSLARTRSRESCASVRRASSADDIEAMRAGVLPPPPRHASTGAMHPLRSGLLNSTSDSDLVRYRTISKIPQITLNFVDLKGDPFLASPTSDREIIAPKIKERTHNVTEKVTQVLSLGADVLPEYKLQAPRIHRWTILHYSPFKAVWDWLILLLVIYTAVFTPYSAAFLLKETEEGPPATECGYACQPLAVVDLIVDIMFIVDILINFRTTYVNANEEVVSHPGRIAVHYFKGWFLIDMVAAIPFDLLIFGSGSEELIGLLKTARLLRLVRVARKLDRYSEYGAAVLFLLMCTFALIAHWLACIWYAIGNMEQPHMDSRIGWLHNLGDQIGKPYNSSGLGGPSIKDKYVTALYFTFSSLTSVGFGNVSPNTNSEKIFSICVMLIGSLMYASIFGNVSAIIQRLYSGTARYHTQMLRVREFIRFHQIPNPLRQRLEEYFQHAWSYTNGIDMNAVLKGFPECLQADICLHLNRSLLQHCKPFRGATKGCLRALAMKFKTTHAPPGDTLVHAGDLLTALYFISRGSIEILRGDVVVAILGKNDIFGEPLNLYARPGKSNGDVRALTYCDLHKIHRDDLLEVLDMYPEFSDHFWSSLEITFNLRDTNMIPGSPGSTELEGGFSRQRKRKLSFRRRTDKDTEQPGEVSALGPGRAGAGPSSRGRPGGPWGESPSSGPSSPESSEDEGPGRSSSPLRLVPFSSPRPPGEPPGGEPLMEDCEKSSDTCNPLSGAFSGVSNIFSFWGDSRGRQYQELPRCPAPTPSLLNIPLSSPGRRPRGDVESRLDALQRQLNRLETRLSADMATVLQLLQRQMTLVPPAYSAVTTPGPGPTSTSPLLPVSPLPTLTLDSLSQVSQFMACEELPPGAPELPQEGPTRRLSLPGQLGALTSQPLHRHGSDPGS
Consider `COc1cc(/C=C2\C(=N)N3N=C(C)SC3=NC2=O)cc(OC)c1OCCOc1ccccc1C`, for which the “hERG current change (%, negative = inhibition) at 10uM” value amounted to 30.7%.

For `COc1ccc(C(=O)OCCc2sc[n+](CC(=O)c3ccccc3)c2C)cc1.[Br-]`, the “hERG current change (%, negative = inhibition) at 10uM” value turned out to be -48.9%.

As to `COc1cccc(-c2cc(C(=O)NC3CC3)c3ccccc3n2)c1`, the “hERG current change (%, negative = inhibition) at 10uM” value is on record as -51.2%.

Take `COCCCN=Cc1c(C)[nH]n(-c2ccc(Br)c(C)c2)c1=O`: the “hERG current change (%, negative = inhibition) at 10uM” value is -9.32%.

With `COc1cc(NC(=O)CS(=O)(=O)c2ccccc2)cc(OC)c1OC`, the “hERG current change (%, negative = inhibition) at 10uM” value is 11.3%.

As to `Nc1nc2n(n1)C(c1ccccc1Cl)CC(c1ccc(F)cc1)N2` (stereo not drawn), the “hERG current change (%, negative = inhibition) at 10uM” value worked out at -25.1%.

Take `Cl.O=C(Nc1nnc(CCN2CCCCC2)s1)c1ccccc1`: the “hERG current change (%, negative = inhibition) at 10uM” value is on record as 4.58%.

On to `Cc1nc2cc(-c3ccccc3)nn2c(C)c1CCC(=O)NCc1ccco1`, for which the “hERG current change (%, negative = inhibition) at 10uM” value is reported as -37.4%.

Turning to `COc1ccc(NC(=O)[C@@H]2CCCN2C(=O)[C@@H]2Cc3ccccc3CN2C(=O)OC(C)(C)C)cc1`, the “hERG current change (%, negative = inhibition) at 10uM” value is 14.8%.

Turning to `CCOC(=O)c1cc2occc2n1CC(=O)Nc1ccc(OC)cc1OC`, the “hERG current change (%, negative = inhibition) at 10uM” value is listed as -15%.

As to `CCc1ccc2[nH]c(=O)c(CN(CC3CCCO3)C(=S)NCc3ccco3)cc2c1` (stereo not drawn), the “hERG current change (%, negative = inhibition) at 10uM” value is listed as -21.6%.

Regarding `CCC(Oc1ccccc1)C(=O)NCCOC` (stereo not drawn), the “hERG current change (%, negative = inhibition) at 10uM” value is on record as -8.48%.

In the case of `O=C(CCN1C(=O)c2cccc3cccc(c23)C1=O)NCc1cccnc1`, the “hERG current change (%, negative = inhibition) at 10uM” value turned out to be -16.7%.

For the compound `O=C(Nc1nccs1)C1CCN(S(=O)(=O)c2cccs2)CC1`, the “hERG current change (%, negative = inhibition) at 10uM” value is recorded as -24.1%.

Consider `CCOC(=O)CN(C(=O)CN1CCC(n2nnc3cc(C)ccc32)CC1)c1ccccc1`, for which the “hERG current change (%, negative = inhibition) at 10uM” value is reported as -53.8%.

As for `Cc1ccc(C(=O)N2CCN(c3nc4ccccc4n3C)CC2)cc1`, the “hERG current change (%, negative = inhibition) at 10uM” value was -70.3%.

Take `CC[C@]12CCCN3CCc4c(n(c5ccccc45)C(=O)C1)[C@@H]32`: the “hERG current change (%, negative = inhibition) at 10uM” value is reported as -75%.

Regarding `COc1ccc(-c2c[n+](CC(=O)OC3CC(C)CCC3C(C)C)c3n2CCC3)cc1.[Cl-]` (stereo not drawn), the “hERG current change (%, negative = inhibition) at 10uM” value is reported as -69.3%.

`COc1ccccc1CNC(=O)C1CC2Cn3c(nc4cc(Cl)c(Cl)cc43)C2N1C` (stereo not drawn): the “hERG current change (%, negative = inhibition) at 10uM” value is recorded as -65.4%.

As for `CCC(=O)Nc1c2c(nn1-c1cccc(Cl)c1)CS(=O)(=O)C2`, the “hERG current change (%, negative = inhibition) at 10uM” value worked out at -38.7%.

As to `COC(=O)[C@]1(C)N[C@H](c2ccc(-c3ccc(F)cc3)cc2)[C@@H]2C(=O)N(C)C(=O)[C@@H]21.O=C(O)C(F)(F)F`, the “hERG current change (%, negative = inhibition) at 10uM” value was -1.3%.

Turning to `Fc1ccccc1C1c2cccn2CCN1C(=S)Nc1cccc(Br)c1` (stereo not drawn), the “hERG current change (%, negative = inhibition) at 10uM” value stood at 12.9%.

As to `CS(=O)(=O)N1CCc2cc(NC(=O)c3ccc(Cl)cc3Cl)ccc21`, the “hERG current change (%, negative = inhibition) at 10uM” value was 1.5%.

Take `CCCn1c(=N)c(S(=O)(=O)c2ccc(F)cc2)cc2c(=O)n3ccccc3nc21`: the “hERG current change (%, negative = inhibition) at 10uM” value is listed as -8.53%.

On to `Cc1ccc(/C=C2\C(=N)N3N=C(CC(=O)N4CCCCC4)SC3=NC2=O)cc1`, for which the “hERG current change (%, negative = inhibition) at 10uM” value is on record as 17.4%.

Regarding `COc1ccc(/C=C2\Sc3ccc(C(=O)N4CCOCC4)cc3N(C)C2=O)cc1`, the “hERG current change (%, negative = inhibition) at 10uM” value is -15.3%.

On to `COc1cc(C#N)ccc1OCC(=O)Nc1cccc(S(=O)(=O)N2CCCC2)c1`, for which the “hERG current change (%, negative = inhibition) at 10uM” value is -44.4%.

For the compound `Cc1cc(C)c2nc(NC(=O)c3ccc4c(=O)n5c(nc4c3)CCCCC5)sc2c1`, the “hERG current change (%, negative = inhibition) at 10uM” value worked out at 13.9%.

`CC(C)(C)c1ccc(NC(=O)N2CCCN(c3ccc([N+](=O)[O-])cn3)CC2)cc1`: the “hERG current change (%, negative = inhibition) at 10uM” value was -25.9%.

For the compound `Cc1c(Cl)c([N+](=O)[O-])nn1CCCC(=O)N1CCN(c2ccccc2)CC1`, the “hERG current change (%, negative = inhibition) at 10uM” value is -58%.

With `COCCn1c(SCC(=O)N2CCCC2)nnc1-c1ccco1`, the “hERG current change (%, negative = inhibition) at 10uM” value is 18.6%.

As to `CCn1cc(C(=O)O)c(=O)c2cnc(N3CCN(C(=S)Nc4ccccc4Cl)CC3)nc21`, the “hERG current change (%, negative = inhibition) at 10uM” value is on record as -4.66%.

`COc1cccc(-c2cc(C(=O)N3CCN(Cc4ccccc4)CC3)no2)c1`: the “hERG current change (%, negative = inhibition) at 10uM” value is -15.7%.

Consider `O=C(c1ccccc1Br)N1N=C(c2ccccc2)CC1c1ccccc1F` (stereo not drawn), for which the “hERG current change (%, negative = inhibition) at 10uM” value was 15.7%.

As to `CCn1c(SCC(=O)NCc2ccco2)nc2ccccc2c1=O`, the “hERG current change (%, negative = inhibition) at 10uM” value is reported as -34.4%.

In the case of `CC(C)(C)NCc1cc(Br)ccc1OC1CCCC1.Cl`, the “hERG current change (%, negative = inhibition) at 10uM” value is reported as -53.8%.

Take `Cl.O=C(O)C1CCN(Cc2ccccn2)CC1`: the “hERG current change (%, negative = inhibition) at 10uM” value is reported as 16.2%.

Consider `CC(=O)c1ccc(S(=O)(=O)N2CCN(CC(=O)Nc3ccccc3C(=O)NC3CC3)CC2)cc1`, for which the “hERG current change (%, negative = inhibition) at 10uM” value is -75.4%.

In the case of `CN(C)c1ccc(C=C2C(=O)NC(=O)NC2=O)cc1[N+](=O)[O-]`, the “hERG current change (%, negative = inhibition) at 10uM” value was 30.8%.

For `Cc1ccc(CN2CCCC(C(=O)N3CCCC3)C2)cc1.O=C(O)C(=O)O` (stereo not drawn), the “hERG current change (%, negative = inhibition) at 10uM” value was -5.83%.

For the compound `Cc1nc2c(-c3ccc(F)cc3)c(C)nn2c(C)c1CCC(=O)Nc1ccccc1F`, the “hERG current change (%, negative = inhibition) at 10uM” value is -10.7%.

Consider `C=CCSc1nnc2nc3[nH]c4c(C)cccc4c3nn12`, for which the “hERG current change (%, negative = inhibition) at 10uM” value was 4.32%.

As for `CCCOc1ccc(N2C(=O)CC(N(CCc3ccc(OC)cc3)C(=O)c3cccc(F)c3)C2=O)cc1` (stereo not drawn), the “hERG current change (%, negative = inhibition) at 10uM” value came to -8.44%.

With `N#Cc1ccc(Cl)cc1NC(=O)COC(=O)[C@H](CCC(N)=O)NC(=O)c1ccc(F)cc1`, the “hERG current change (%, negative = inhibition) at 10uM” value was 1.75%.

In the case of `COc1ccc(C2=NOC(C)(c3nnc(-c4ccccc4)o3)C2)cc1` (stereo not drawn), the “hERG current change (%, negative = inhibition) at 10uM” value is listed as -58.3%.
